# Assay results reported in PubChem BioAssay AID1778 (Sanford-Burnham Center for Chemical Genomics, 2009).
# The whole screen tested about 290,000 compounds, of which about 260 (0.09%) were called active. For the sample, actives were picked, then their nearest neighbours and some compounds at random. Results with a measured potency or affinity are listed apart. Values without a mark were called inactive. No stated cut-off is given here; in the data, active means inhibition above about 50%; inactive means the rest.
# Target: Kappa-type opioid receptor (Homo sapiens) (UniProt P41145)
# Assay: KOR antagonists, beta-arrestin recruitment, cell-based, luminescence, uHTS (AID 1778)
# Conditions: antagonist mode, hits give high values; at 10 µM unless noted
# Chain of Kappa-type opioid receptor (Homo sapiens) (P41145 whole entry, looked up): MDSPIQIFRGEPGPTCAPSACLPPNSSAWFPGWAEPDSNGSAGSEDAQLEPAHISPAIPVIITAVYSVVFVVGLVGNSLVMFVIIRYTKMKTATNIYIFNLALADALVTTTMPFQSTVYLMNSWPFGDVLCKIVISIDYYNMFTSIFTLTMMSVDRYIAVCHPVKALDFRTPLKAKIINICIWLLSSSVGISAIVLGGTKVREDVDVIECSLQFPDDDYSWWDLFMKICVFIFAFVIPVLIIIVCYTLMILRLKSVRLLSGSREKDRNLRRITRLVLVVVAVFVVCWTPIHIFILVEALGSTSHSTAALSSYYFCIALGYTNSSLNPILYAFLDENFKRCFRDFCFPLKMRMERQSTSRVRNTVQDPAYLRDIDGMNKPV
row,Structure (SMILES),inhibition
1,C/C(=N\NC(=O)c1ccccn1)c1ccc(Cl)cc1,-13.1%
2,O=C(CNCCc1ccc(F)cc1)Nc1cc(F)ccc1F,-1.9%
3,O=C(Nc1ccc(C(F)(F)F)cc1)c1ccc2ncsc2c1,-15.9%
4,COCc1nnc(NC(=O)c2ccc(NC(C)=O)cc2)s1,21%
5,COc1ccc(N2CCN(C(=O)C(=O)c3c(C)n(C)c4ccccc34)CC2)cc1,-32.2%
6,O=C(CN1C(=O)S/C(=C\c2ccc(F)cc2)C1=O)NCCCn1ccnc1,1.3%
7,COc1ccc(NS(=O)(=O)c2cc(NC(=O)c3cccnc3Cl)ccc2N2CCCC2)cc1,37.4%
8,O=S(=O)(Nc1ccccc1O)c1cccc2cccnc12,9.3%
9,COc1ccccc1NC(=O)c1cc2c(CO)cnc(C)c2oc1=Nc1cccc(C(N)=O)c1,21.7%
10,Cc1nc2scc(-c3ccccc3)c2c(=O)n1N,-2.3%
11,CC1=C(C#N)C(NC(=O)c2ccco2)(C(F)(F)F)C(=O)N1 (configuration not stated),9.4%
12,CCOC(=O)N1CCN(S(=O)(=O)c2ccc(C(=O)N(CCCN(C)C)c3nc4ccc(Cl)cc4s3)cc2)CC1,-7.9%
13,CC1(C)Cc2c(sc3ncn4nnnc4c23)CO1,-7.5%
14,CCOC(=O)N1CCN(C(=O)CNC(=O)c2ccc(Br)o2)CC1,3.7% [at 20 µM]
15,CCC1CCCCN1CCCNC(=O)c1csc2c1CCCCC2 (configuration not stated),-8.9%
16,CC(=O)Nc1ccc(S(=O)(=O)NC2(C(F)(F)F)C(=O)Nc3c2c(=O)[nH]c(=O)n3Cc2ccco2)cc1 (configuration not stated),16.3%
17,CCNc1nc(Oc2ccc(C(=O)OC)cc2)nc(SC)n1,1.5%
18,CNc1ccc(OC(F)F)cc1C(=O)c1ccccc1,17.2%
19,C/C(=N\Nc1nc2ccccc2[nH]1)c1ccc(C)o1,33.8%
20,Cc1cccc(N(C(=O)c2snc(C(N)=O)c2N)C(C(=O)NC2CCCC2)c2ccncc2)c1 (configuration not stated),12.2%
21,S=C(Nc1ccc(Oc2ccccc2)cc1)Nc1cccnc1,-26.6% [at 20 µM]
22,O=C1CC(Cc2ccccc2)C(=O)N1CCCn1ccnc1 (configuration not stated),-24.1%
23,Cc1cc(N)nc2nc(C(F)(F)F)nn12,-5.6%

row,Structure (SMILES),inhibition
1,COc1cc(/C=C2/N=C(C3CCCCC3)OC2=O)cc(OC)c1OC,-1.6%
2,CCCOc1cccc(-c2cc(C(=O)NN)c3ccccc3n2)c1,-44.7%
3,CCc1nc(N2CCN(C(C)=O)CC2)c2c3c(sc2n1)CC(C(C)(C)C)CC3 (configuration not stated),-42.9% [at 20 µM]
4,CC(C)NC(=S)n1cc(C(=O)c2cc(Cl)cc(Cl)c2O)cn1,-10%
5,COc1ccc(N2C(=S)NC3N2C(=S)NC3(C)c2ccccc2)cc1 (configuration not stated),-26.3%
6,O=C1CC(C2CCCO2)C(=O)N1c1ccc(Cl)c(Cl)c1 (configuration not stated),-15.9% [at 20 µM]
7,Cc1sc2nc(-c3ccccn3)[nH]c(=O)c2c1-c1ccccc1,49.2%
8,CN1CCC(N(C)S(=O)(=O)c2ccc(F)cc2F)CC1,-33.5%
9,CCNC(=S)N=Nc1c(O)n(Cc2ccc(Cl)cc2)c2ccccc12,-4.3%
10,COc1ccc(/C=C/c2ccc3cccc(O)c3n2)cc1Br,-9.3%
11,Cc1cc(C)nc(Nc2nc3ccccc3o2)n1,17.6%
12,Cc1ccc(OCc2cccc(S(=O)(=O)N(C)C)c2)c([N+](=O)[O-])n1,-0.3%
13,COc1cccc(N=Nc2ccc(O)c3ncccc23)c1,62.9% (active)
14,Cc1ccc(-c2onc(C)c2C)cc1S(=O)(=O)N1CC(C)Oc2ccccc21 (configuration not stated),-11.7%
15,N=C1SC(c2ccccc2)C(=O)N1c1ncc(Cc2ccccc2)s1 (configuration not stated),1.3%
16,COc1ccccc1/C=N/N1C(=O)c2cccc3cccc(c23)C1=O,-44.5%
17,Cc1ccc(CNC(=O)C2CCCN(c3nc4ccccc4o3)C2)cc1 (configuration not stated),-1.2%
18,Cc1sc2nc(C3CC3)nc(N3CCN(C(=O)c4ccccc4F)CC3)c2c1C,4.1%
19,CCOC(=O)/C(C#N)=C\c1ccco1,-16.4%
20,C=CCNCC(=O)Nc1ccccc1SCC(=O)Nc1ccsc1C(=O)OC,-29% [at 20 µM]
21,O=C(NC1CC2CCCC(C1)N2Cc1ccccc1)c1cccc(F)c1 (configuration not stated),34.5%
22,O=C1CN(C(=O)Cn2ncc(Cl)c(Cl)c2=O)c2ccccc2N1,53.5%
23,O=C(NNC(=O)C12CC3CC(CC(C3)C1)C2)c1cnccn1,27.4%

row,Structure (SMILES),inhibition
1,Cc1ccc(CN(C(=O)Cn2nnc3ccccc32)C(C(=O)NCc2ccco2)c2cccs2)cc1 (configuration not stated),17.9%
2,Cc1cccc(N2CCCn3c2nc2c3c(=O)n(CCN3CCOCC3)c(=O)n2C)c1,-4%
3,CN(C)S(=O)(=O)c1cccc(C(=O)Nc2cc(Cl)ccc2O)c1,-1.5%
4,COc1ccc(Cn2c(=O)c3[nH]cnc3n(-c3ccccc3C)c2=O)cc1,-13.7%
5,Cc1cc(C(C)(C)C)oc1C(=O)N(CC(=O)NC1CCCC1)Cc1ccccc1Cl,0.8%
6,CCOC(=O)C1CCN(S(=O)(=O)c2cc(C(=O)N3CCCCC3)ccc2OC)CC1,2.3%
7,Cc1cccc(CN2CCN(C(=S)Nc3ccccc3)CC2)c1,-33.1% [at 20 µM]
8,Cc1ccc(C(=O)N[C@@H](C)CN2C3=NC[C@H](C(C)C)N3C[C@H]2Cc2ccc(O)cc2)cc1Br,19.2%
9,O=C(Oc1ccc(Cl)c2cccnc12)c1cccc([N+](=O)[O-])c1,-2.7%
10,COc1cc(NC(=O)CN2CCCCC2)c(C)cc1[N+](=O)[O-],13%
11,COc1cc(/C=C2\SC(=N)N(c3ccc(F)cc3)C2=O)ccc1O,-30.7%
12,Cc1c(N2C(=O)/C(=C/c3ccccc3)SC2=S)c(=O)n(-c2ccccc2)n1C,-9.4%
13,Cc1ccc(C(=O)N/C(=C\c2ccc(F)cc2)C(=O)NCCCn2ccnc2)cc1,21.6%
14,CC(C)(C)c1ccc(OCc2cnc(Cl)s2)cc1,-46.2% [at 20 µM]
15,O=[N+]([O-])c1c(Nc2ccc(O)cc2)cc(Cl)c2nonc12,104% (active)
16,O=[N+]([O-])c1cc(CN2CCN(c3ccccc3)CC2)c(O)c2ncccc12,12% [at 20 µM]
17,COc1ccccc1N1CCN(CC(=O)c2c(C)[nH]c3ccccc23)CC1,-0.2%
18,Cc1[nH]c2ccccc2c1/C=N/n1cnnc1,-34.7%
19,Cc1ccc(SCC(=O)N2CCc3ccccc32)cc1,-4.7%
20,CCC(=O)NC1CC2CCCC(C1)N2Cc1ccc(C)cc1 (configuration not stated),2.1%
21,NS(=O)(=O)c1ccc(Nc2ccc([N+](=O)[O-])c3nonc23)cc1,-10.8%
